Measured values taken from the supplement of paper PMC6555819.

Tests used:
Assay in all cases: PBM binding z-score (relative to random genomic background probes); higher = stronger binding; sequences stand for … in GC…GCGATTGACAGCGTAGAATGAAGG
[1] = system: FXR:RXRa (NR concentration 270 nM, RXRa partner concentration 90 nM)
Method in brief: (§1)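 Custom Agilent 4×180K protein-binding microarrays carried double-stranded probes. Their 34-nt variable regions held direct-repeat seeds, single-nucleotide variants, half-site ablations and random human genomic background sequences. Arrays were incubated 1 h with ligand-free nuclear receptor dimers in PBS pH 7.4, 2% milk, 0.02% Triton X-100, 1 mM DTT, 0.2 mg/mL BSA and 0.4 mg/ml salmon testes DNA. Antibodies against each partner (one per run) detected binding, and scanned fluorescence was regression-normalized. Binding z-scores use random background probes as reference.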

[2] = system: LXRa:RXRa (NR concentration 270 nM, RXRa partner concentration 90 nM)
Method in brief: as §1

[3] = system: LXRa homodimer (NR concentration 270 nM)
Method in brief: as §1

[4] = system: LXRb:RXRa (NR concentration 270 nM, RXRa partner concentration 90 nM)
Method in brief: as §1

[5] = system: LXRb homodimer (NR concentration 270 nM)
Method in brief: as §1

[6] = system: PPARa:RXRa (NR concentration 270 nM, RXRa partner concentration 90 nM)
Method in brief: as §1

[7] = system: PPARg:RXRa (NR concentration 180 nM, RXRa partner concentration 90 nM)
Method in brief: as §1

[8] = system: PPARg:RXRa 270nM:90nM, anti-RXR (NR concentration 270 nM, RXRa partner concentration 90 nM)
Method in brief: as §1

[9] = system: PPARg:RXRa 30nM:10nM, anti-RXR (NR concentration 30 nM, RXRa partner concentration 10 nM)
Method in brief: as §1

[10] = system: PPARg:RXRa 90nM:30nM, anti-RXR (NR concentration 90 nM, RXRa partner concentration 30 nM)
Method in brief: as §1

Sequence | PBM binding z-score [1] | PBM binding z-score [2] | PBM binding z-score [3] | PBM binding z-score [4] | PBM binding z-score [5] | PBM binding z-score [6] | PBM binding z-score [7] | PBM binding z-score [8] | PBM binding z-score [9] | PBM binding z-score [10]
CGAACTAGGTCACCAGCACAGTGAAGAGGTTGGA | 4.03 | 2.42 | 0.171 | 1.53 | -0.224 | 5.12 | 8.39 | 7.01 | 4.62 | 6.53
CCTACTGGGCCAATAAGGTCATTGATGCCGATAA | 2.84 | 2.93 | 1.06 | 3.03 | -0.277 | 4.04 | 2.89 | 3.1 | 0.789 | 2.38
GCTGCTAGGTCAACTGAAGGTCAGCTAAAGCTCG | 5.14 | 4.92 | 4.01 | 3.69 | 0.218 | 4.26 | 3.73 | 4.61 | 1.03 | 3.19
CCTAGTTGGGCAGGAGGTCACACACCGGATATGA | 2.73 | 2.97 | 1.41 | 2.79 | -0.389 | 3.7 | 3.31 | 4.01 | 1.77 | 3.33
TCTGCTATGTCAACGATGGTCAGCTAATCTGCTA | -0.367 | -0.339 | -1.07 | -0.513 | -0.553 | -0.269 | -0.313 | 0.46 | 1.01 | 0.668
CGAACTAGGTCCAAGGACAGTGAAAGGCGACGTA | -0.44 | -0.748 | -0.421 | -0.931 | -1.24 | 0.459 | 1.53 | 2.19 | 0.583 | 1.69
CCTTACGGGTCAAGGTTGTAGCACGGGTGGTACG | 4.89 | 3.37 | -0.181 | 2.48 | -0.0387 | 4.68 | 4.01 | 4.21 | 1.2 | 3
ATATGTAGGTTAGGGTCTTTCAGAAAGTAGGGAA | 1.38 | 0.75 | 0.422 | 1.37 | 1.11 | 3.21 | 4.93 | 3.87 | 1.72 | 3.03
CTCGAAAGGTCGTGCTTAGGTGAGTATACCAAAC | 4.83 | 3.99 | 0.372 | 3.46 | 0.121 | 4.98 | 2.86 | 4.3 | 1.12 | 2.98
CGAACTAGGTCACAAGGACAGTGAAGAGGTTGGA | 3.87 | 2.13 | 0.193 | 1.57 | -0.115 | 5.01 | 8.73 | 7.01 | 4.93 | 6.82
CGAACTAGGTCAAAGGACAGTCAAAGGCGACGTA | 4.15 | 2.73 | -0.061 | 1.89 | -0.231 | 5.68 | 10.2 | 8.68 | 8.42 | 9.11
ATGTGTAGGTTACATCCGGGTCATTCAGGCTATG | 2.23 | 4.19 | 1.76 | 2.87 | 0.855 | 3.45 | 2.44 | 2.64 | 0.934 | 2.02
CGTGCAAGGTCAGAGAGGTCAGTGAATGCCGAGT | 6.42 | 5.22 | 3.35 | 4.61 | 0.199 | 5.16 | 3.9 | 4.62 | 1.19 | 3.09
ACTAGTTGGTAAGCTGAGGTCACACACAATTCGG | 2.58 | 3.17 | 2.68 | 3.35 | 0.606 | 3.57 | 1.54 | 1.96 | 0.653 | 1.13
CGAACTCGGTCACCAGGACAGTGAAGAGGTTGGA | 0.841 | 0.683 | 0.119 | -0.176 | -1.17 | 1.76 | 1.91 | 1.64 | -0.104 | 0.606
CTCGAAAGGTCAGTTGAGGTGAGTATACGGATAA | 6.96 | 5.84 | 1.79 | 4.51 | 2.26 | 5.5 | 4.89 | 5.13 | 1.86 | 4.15
CCTACTGGGCCAAAGGACATTGATTCCAATGCTC | -0.0323 | -0.0828 | -0.295 | -0.127 | -0.465 | 2.62 | 5.82 | 6.75 | 5.26 | 7.73
AGTCAAAGTTCAGGACGAGGTCACGTAAAGCACG | 6.35 | 5.87 | 4.71 | 4.87 | 0.736 | 5.46 | 6.17 | 6.26 | 2.76 | 4.97
ATATGTAGGTTACATCCGGGTCATTCTGGCTATG | 2.03 | 3.94 | 1.66 | 3.12 | 0.83 | 4.43 | 6.19 | 4.83 | 2.69 | 3.95
CCCACTGGGCCATTCAGAGGTCATTGATCATATG | 2.54 | 4.33 | 5.65 | 3.72 | 0.313 | 3.79 | 2.37 | 3.28 | 0.826 | 2.27
CTCGAAAGGTCGGTTGAGGTGACTATACGGATAA | 3.63 | 1.84 | -0.14 | 1.58 | 0.0463 | 2.63 | 0.621 | 1.11 | 0.252 | 0.639
CGTCCAAGGTCATACGAGGTCAGTGAAGACAGAT | 7.86 | 7.57 | 5.5 | 6.63 | 1.78 | 5.87 | 5.57 | 5.9 | 2.88 | 4.6
CGAACTAGGTCACCAGGAGAGTGAAGAGGTTGGA | 3.86 | 2.33 | -0.171 | 1.33 | -0.287 | 4.87 | 8.26 | 6.73 | 4.58 | 6.24
CGAACTAGGTCAAAGGAGAGTGAAAGGCGACGTA | 3.72 | 2.61 | -0.0759 | 1.64 | -0.486 | 5.05 | 8.9 | 7.8 | 7.23 | 8.14
CCTACTGGGCCAAAGGTCTTTGATTCCAATGCTC | -0.409 | -0.406 | -0.413 | 0.232 | -0.841 | 4.15 | 8.96 | 8.59 | 7.74 | 9.9

Sequence | PBM binding z-score [1] | PBM binding z-score [2] | PBM binding z-score [3] | PBM binding z-score [4] | PBM binding z-score [5] | PBM binding z-score [6] | PBM binding z-score [7] | PBM binding z-score [8] | PBM binding z-score [9] | PBM binding z-score [10]
TCTTGTAGATCAAAGGTTAAGACAGCCGAAGCCT | 1.72 | 2.27 | 0.473 | 2.31 | -0.101 | 4.74 | 8.11 | 8.23 | 7.63 | 8.39
CAAACTAGGTCACCGGGAGGTCAAAGTCCGCATG | 6.46 | 6.26 | 6.39 | 5.87 | 1.73 | 6.17 | 9.53 | 8 | 6.05 | 8.25
ATATGTAGGTTAGGGTCATTCCGAAAGTAGGGAA | 4.95 | 3.68 | 1.27 | 4.26 | 1.53 | 5.69 | 7.77 | 6.58 | 4.22 | 6.26
CGTCAAAGTTCTAGGTAACGTAACAGAAAGCAGC | -0.164 | -0.199 | 0.179 | 0.0595 | -0.169 | 0.259 | 0.641 | 0.228 | -0.178 | 0.017
CGTCCAAGGGCAGCAGGTCAGTGAAAGCGACGTG | 0.137 | -0.0372 | -0.847 | -0.105 | -1.37 | 0.938 | 0.305 | 0.501 | -0.617 | -0.019
TGTCAAAGCTCAAAGGTAACGTAAGTATCCACAC | 0.08 | -0.0986 | -0.625 | 0.416 | -0.838 | 1.04 | 1.25 | 1.81 | 0.686 | 1.43
CGAACTAGTTCACCAGGACAGTGAAGAGGTTGGA | 0.244 | 0.23 | -0.131 | -0.137 | -0.531 | 0.836 | 0.543 | 0.354 | -0.289 | -0.0706
TAGCCAAGGTCATTCAGGGGCCAGTATAGAAAGC | 7.35 | 5.84 | 1.66 | 4.6 | 2.35 | 5.19 | 4.6 | 4.81 | 1.47 | 3.17
TAGCCTAGGTCATTCAGGGGTCAGTATAGAAAGC | 5.8 | 5.2 | 3.94 | 5.72 | 2.32 | 5.18 | 4.13 | 4.56 | 1.78 | 3.3
CGTCAAAGTTCACCTAAGGTAACGTAAAGCACGC | 6.94 | 6.74 | 3.99 | 4.24 | 1.27 | 5.11 | 5.63 | 5.75 | 2.48 | 4.52
ATACCAAGGTCATCGTGAGGTCGTTGATACTAAC | 7.59 | 6.05 | 4.44 | 5.33 | 1.71 | 5.74 | 6.03 | 5.6 | 2.72 | 4.27
CGAACTAGGTCACCAGGATAGTGAAGAGGTTGGA | 4.03 | 2.47 | 0.115 | 1.87 | -0.103 | 5.37 | 8.87 | 6.98 | 4.74 | 6.8
CGAACTAGGTCAAAGGACAGTGACAGGCGACGTA | 4.22 | 2.82 | 0.19 | 1.88 | -0.493 | 5.56 | 10.5 | 8.72 | 8.9 | 9.48
GATAGTTGGTCAGTAAAAGGTCACACACCGGTCG | 3.47 | 4.21 | 4.89 | 4.06 | 0.786 | 4.57 | 3.46 | 4.68 | 2.35 | 3.8
TCTCGGAGGACACGAAACGTCAGAGCTCGACATC | 0.138 | -0.218 | -0.617 | -0.347 | -0.872 | -0.13 | 0.395 | 0.915 | 2.04 | 1.4
CGAACTAGGTCAGAGGACAGTGAAAGGCGACGTA | 1.21 | 0.781 | -0.404 | 0.187 | -0.968 | 3.61 | 8.37 | 6.52 | 6.22 | 7.35
AGTCAGAGTTCATCTAGGTAACGTAAGATATGCT | 6.74 | 5.36 | 4.78 | 3.63 | 1.48 | 4.64 | 4.23 | 4.21 | 1.67 | 3.42
ATATGTAGGTTAGGGTCATCCAGAAAGTAGGGAA | 5.11 | 4.21 | 1.16 | 4.31 | 1.44 | 5.62 | 8.03 | 6.66 | 4.94 | 6.67
CTCGAAAGGTCGTCCTCAGGTGAGTATACCAAAC | 4.94 | 3.75 | 0.547 | 3.32 | 0.328 | 4.54 | 2.08 | 3.47 | 0.492 | 2.43
CCTACTGTGCCATTCAGAGGTCATTGATCATATG | 2.84 | 4.75 | 6.87 | 4.59 | 1.67 | 3.96 | 1.74 | 2.71 | 0.936 | 1.83
CAAACTAGGTCACGAAAGGTCAAAGCCGAATGAC | 7.72 | 8.31 | 8.03 | 7.21 | 2.38 | 6.89 | 10.6 | 8.43 | 7.38 | 8.99
AGTCCAAGTTCACTAGGTAACGTAAGATTCAGCT | 1.35 | 1.68 | 0.49 | 0.985 | 0.056 | 2.69 | 2.6 | 2.95 | 0.796 | 1.91
ATATGGAGGTTAAGGGTCATTCAGGTTGGTTCGC | 6.25 | 5.67 | 3.97 | 5.2 | 1.77 | 6 | 9.22 | 8.75 | 7.43 | 10.3
TATCCTAGGTCAGATCGGGCCAGTATACGCTATA | 2.81 | 3.67 | 2.41 | 2.2 | 1.81 | 2.49 | 1.46 | 2.04 | 0.691 | 1.56
